One assay relates to EGFR. Particulars: concentration: 1 μM,replicates: in singlicate; n = 1.
For `CS(=O)c1ccc(-c2coc3ccc(-c4n[nH]c(=O)o4)cc23)cc1` (centres unmarked), the “%Inh” value amounted to 0%.
Still for that read-out and setting: in the case of `Cc1ccc(Nc2ccnc(Nc3ccc4c(c3)CS(=O)(=O)C4)n2)cc1O.Cl` [GW579362] it was 55%.
With `CS(=O)(=O)Nc1ccc(-c2ccnc3[nH]ccc23)cc1` [GSK993273], the “%Inh” value is listed as 17%.
In the case of `COc1cc(Nc2nccc(N3CCC(NC(=O)c4cccc(C#N)c4)C3)n2)cc(OC)c1OC` (centres unmarked) [GSK1379751], the “%Inh” value is on record as 29%.
Same read-out and setting: in the case of `O=c1[nH]cc(-c2ccc(O)cc2)c2sc(-c3ccncc3)cc12` [GSK1033723] it was 32%; in that of `COc1cccc(CNC(=O)NC2CCN(c3ccnc(Nc4cc(OC)c(OC)c(OC)c4)n3)C2)c1` (centres unmarked) [GSK1379765], 28%; in that of `O=C1NCCc2[nH]c(-c3ccncc3)cc21`, 0%.
On the same count and under the same terms, in the case of `O=C(Nc1ccc(Oc2ccc3nc(NC(=O)C4CC4)cn3n2)c(F)c1)c1cccn(-c2ccccc2)c1=O` it was 13%; in that of `COC(=O)c1cccc(NC(=O)NC2CCN(c3ccnc(NCc4ccc(F)cc4)n3)CC2)c1` [GSK1379860], 51%.
On to `Nc1nccc(-c2ccc3c(N)n[nH]c3c2)n1` [GSK1034945], for which the “%Inh” value worked out at 24%.
Same read-out and setting: in the case of `CC(C(=O)NC1CCN(c2ccnc(Nc3ccc(F)cc3)n2)C1)c1ccc(Cl)cc1` (centres unmarked) [GSK1379713] it was 28%; in that of `Cc1ccc(C(=O)Nc2ccc(Oc3ccc4nc(NC(=O)C5CC5)cn4c3)c(F)c2)c(=O)n1-c1ccccc1`, 0%.
As for `OCCn1cc(-c2cnc3nnn(Cc4ccc5ncccc5c4)c3n2)cn1`, the “%Inh” value is 0%.
Still for that read-out and setting: in the case of `CN1CCN(CCNc2nc3cc(Oc4ccc(NC(=O)Nc5cc(C(F)(F)F)ccc5F)cc4)ccc3[nH]2)CC1.Cl.Cl` [GW768504] it was 0%; in that of `CCn1c(-c2nonc2N)nc2cncc(CNC3CCNCC3)c21.Cl` [SB-747651], 35%; in that of `FC(F)(F)c1cc(Br)cc(Nc2nccc(-c3cnn4ncccc34)n2)c1` [GW810578], 16%.
Still for that read-out and setting: in the case of `Cn1ccc2ncnc(Oc3ccc(NC(=O)Nc4cncc(C(F)(F)F)c4)c(Cl)c3)c21` it was 0%; in that of `O=C(Nc1n[nH]c2cc(-c3ccco3)ccc12)C1CC1` [SB-737447], 9%.
As to `CN(c1ccc2c(c1)nc(NCc1ccc(F)cc1)n2C)c1ccnc(Nc2ccc(CS(C)(=O)=O)cc2)n1.Cl` [GW813244], the “%Inh” value came to 18%.
Still for that read-out and setting: in the case of `COc1cccc(OC)c1C(=O)Nc1cccc(-c2nn3ccccc3c2-c2ccnc(Nc3cccc(F)c3)n2)c1` [GSK361065] it was 91.7%; in that of `CCN1CCN(CCCC(=O)Nc2n[nH]c3nc(-c4ccc(O)cc4)c(Br)cc23)CC1` [SB-731579], 0%.
Same read-out and setting: in the case of `Cn1cc(-c2cccc3c(N)c(C(N)=O)nnc23)cn1` it was 22%; in that of `O=C(Nc1cccc(C(F)(F)F)c1)c1cccc(Oc2ccc3nccn3n2)c1`, 13%; in that of `Cn1ccc2ncnc(Oc3ccc(NC(=O)Nc4cnn(C(C)(C)C)c4)c(Cl)c3)c21`, 25%.
Still for that read-out and setting: in the case of `COc1ccc(Nc2nccc(N3CCC(NC(=O)c4cccc(C#N)c4)C3)n2)cc1` (centres unmarked) [GSK1379730] it was 29%; in that of `CC(C)S(=O)(=O)N1CCN(Cc2ccc3c(c2)nc(NC(=O)c2ccsc2)n3C[C@H](O)c2ccccc2)CC1` [GW635815], 20%; in that of `Cn1ccc2ncnc(Oc3ccc(NC(=O)Nc4cccc(C(F)(F)F)c4)c(F)c3)c21`, 12%.
With `Cc1ccc2c(-c3ccnc(Nc4ccc(C(F)(F)F)cc4)n3)cnn2n1` [GW819776], the “%Inh” value is on record as 0%.
Still for that read-out and setting: in the case of `c1ccc(Oc2ccc(Nc3ccnc4ccc(-c5ccccn5)cc34)cc2)cc1` [GW407034] it was 82%; in that of `COc1cc2ncn(-c3cc(OCC4CCCCC4)c(C(N)=O)s3)c2cc1OC` [GSK204559], 38%.
Still for that read-out and setting: in the case of `Cl.Nc1n[nH]c2cc(-c3ccccn3)ccc12` [GSK2189892] it was 38%.
The same measure, in the same setting: in the case of `CNC(=O)c1ccccc1Nc1nc(Nc2cccc(CS(C)(=O)=O)c2)ncc1C.O=CO` [GSK1520489] it was 99%.
On to `CN1CCN(CCCNc2nccc(-c3c(-c4ccc(F)cc4)nn4cc(C(N)=O)ccc34)n2)CC1` [GW622475], for which the “%Inh” value is 38%.
For `CC(C)c1nc(-c2cccc(NS(=O)(=O)c3ccccc3)c2)c(-c2ccnc(Nc3ccc4c(c3)CN(C)CC4)n2)s1` [GSK1649598], the “%Inh” value amounted to 84%.
In the case of `COc1cccc(C2=C(Nc3cccc(Cl)c3)C(=O)NC2=O)c1` [SB-341556], the “%Inh” value worked out at 25%.
The same measure, in the same setting: in the case of `Cl.Cl.NC[C@H](CC1CCCCC1)NC(=O)c1ccc(-c2ccnc3[nH]ccc23)s1` [GSK1581428] it was 28%.
In the case of `Cn1ccc2ncnc(Oc3ccc(NC(=O)Nc4cc(C(C)(C)C)on4)c(Cl)c3)c21`, the “%Inh” value turned out to be 50%.

The test system of a further assay is EIF2AK1. As to conditions: concentration: 1 μM,replicates: in singlicate; n = 1.
For `CS(=O)c1ccc(-c2coc3ccc(-c4n[nH]c(=O)o4)cc23)cc1` (centres unmarked), the “%Inh” value amounted to 3%.
On the same count and under the same terms, in the case of `Cc1ccc(Nc2ccnc(Nc3ccc4c(c3)CS(=O)(=O)C4)n2)cc1O.Cl` [GW579362] it was 17%; in that of `CS(=O)(=O)Nc1ccc(-c2ccnc3[nH]ccc23)cc1` [GSK993273], 1%; in that of `COc1cc(Nc2nccc(N3CCC(NC(=O)c4cccc(C#N)c4)C3)n2)cc(OC)c1OC` (centres unmarked) [GSK1379751], 0%.
The same measure, in the same setting: in the case of `O=c1[nH]cc(-c2ccc(O)cc2)c2sc(-c3ccncc3)cc12` [GSK1033723] it was 12%; in that of `COc1cccc(CNC(=O)NC2CCN(c3ccnc(Nc4cc(OC)c(OC)c(OC)c4)n3)C2)c1` (centres unmarked) [GSK1379765], 0%.
Still for that read-out and setting: in the case of `O=C1NCCc2[nH]c(-c3ccncc3)cc21` it was 0%.
Regarding `O=C(Nc1ccc(Oc2ccc3nc(NC(=O)C4CC4)cn3n2)c(F)c1)c1cccn(-c2ccccc2)c1=O`, the “%Inh” value was found to be 0%.
Still for that read-out and setting: in the case of `COC(=O)c1cccc(NC(=O)NC2CCN(c3ccnc(NCc4ccc(F)cc4)n3)CC2)c1` [GSK1379860] it was 0%; in that of `Nc1nccc(-c2ccc3c(N)n[nH]c3c2)n1` [GSK1034945], 4%.
Same read-out and setting: in the case of `CC(C(=O)NC1CCN(c2ccnc(Nc3ccc(F)cc3)n2)C1)c1ccc(Cl)cc1` (centres unmarked) [GSK1379713] it was 0%.
The same measure, in the same setting: in the case of `Cc1ccc(C(=O)Nc2ccc(Oc3ccc4nc(NC(=O)C5CC5)cn4c3)c(F)c2)c(=O)n1-c1ccccc1` it was 0%; in that of `OCCn1cc(-c2cnc3nnn(Cc4ccc5ncccc5c4)c3n2)cn1`, 0%; in that of `CN1CCN(CCNc2nc3cc(Oc4ccc(NC(=O)Nc5cc(C(F)(F)F)ccc5F)cc4)ccc3[nH]2)CC1.Cl.Cl` [GW768504], 0%.
Regarding `CCn1c(-c2nonc2N)nc2cncc(CNC3CCNCC3)c21.Cl` [SB-747651], the “%Inh” value is 2%.
The same measure, in the same setting: in the case of `FC(F)(F)c1cc(Br)cc(Nc2nccc(-c3cnn4ncccc34)n2)c1` [GW810578] it was 0%.
Still for that read-out and setting: in the case of `Cn1ccc2ncnc(Oc3ccc(NC(=O)Nc4cncc(C(F)(F)F)c4)c(Cl)c3)c21` it was 0%; in that of `O=C(Nc1n[nH]c2cc(-c3ccco3)ccc12)C1CC1` [SB-737447], 0%; in that of `CN(c1ccc2c(c1)nc(NCc1ccc(F)cc1)n2C)c1ccnc(Nc2ccc(CS(C)(=O)=O)cc2)n1.Cl` [GW813244], 0%.
Still for that read-out and setting: in the case of `COc1cccc(OC)c1C(=O)Nc1cccc(-c2nn3ccccc3c2-c2ccnc(Nc3cccc(F)c3)n2)c1` [GSK361065] it was 0%; in that of `CCN1CCN(CCCC(=O)Nc2n[nH]c3nc(-c4ccc(O)cc4)c(Br)cc23)CC1` [SB-731579], 71%; in that of `Cn1cc(-c2cccc3c(N)c(C(N)=O)nnc23)cn1`, 18%.
Regarding `O=C(Nc1cccc(C(F)(F)F)c1)c1cccc(Oc2ccc3nccn3n2)c1`, the “%Inh” value was found to be 0%.
Turning to `Cn1ccc2ncnc(Oc3ccc(NC(=O)Nc4cnn(C(C)(C)C)c4)c(Cl)c3)c21`, the “%Inh” value is given as 0%.
Take `COc1ccc(Nc2nccc(N3CCC(NC(=O)c4cccc(C#N)c4)C3)n2)cc1` (centres unmarked) [GSK1379730]: the “%Inh” value is 0%.
Consider `CC(C)S(=O)(=O)N1CCN(Cc2ccc3c(c2)nc(NC(=O)c2ccsc2)n3C[C@H](O)c2ccccc2)CC1` [GW635815], for which the “%Inh” value was 1%.
Still for that read-out and setting: in the case of `Cn1ccc2ncnc(Oc3ccc(NC(=O)Nc4cccc(C(F)(F)F)c4)c(F)c3)c21` it was 0%; in that of `Cc1ccc2c(-c3ccnc(Nc4ccc(C(F)(F)F)cc4)n3)cnn2n1` [GW819776], 0%.
Still for that read-out and setting: in the case of `c1ccc(Oc2ccc(Nc3ccnc4ccc(-c5ccccn5)cc34)cc2)cc1` [GW407034] it was 0%.
The same measure, in the same setting: in the case of `COc1cc2ncn(-c3cc(OCC4CCCCC4)c(C(N)=O)s3)c2cc1OC` [GSK204559] it was 1%; in that of `Cl.Nc1n[nH]c2cc(-c3ccccn3)ccc12` [GSK2189892], 0%; in that of `CNC(=O)c1ccccc1Nc1nc(Nc2cccc(CS(C)(=O)=O)c2)ncc1C.O=CO` [GSK1520489], 0%.
Take `CN1CCN(CCCNc2nccc(-c3c(-c4ccc(F)cc4)nn4cc(C(N)=O)ccc34)n2)CC1` [GW622475]: the “%Inh” value turned out to be 8%.
Still for that read-out and setting: in the case of `CC(C)c1nc(-c2cccc(NS(=O)(=O)c3ccccc3)c2)c(-c2ccnc(Nc3ccc4c(c3)CN(C)CC4)n2)s1` [GSK1649598] it was 95.1%.
On the same count and under the same terms, in the case of `COc1cccc(C2=C(Nc3cccc(Cl)c3)C(=O)NC2=O)c1` [SB-341556] it was 9%; in that of `Cl.Cl.NC[C@H](CC1CCCCC1)NC(=O)c1ccc(-c2ccnc3[nH]ccc23)s1` [GSK1581428], 0%.
On the same count and under the same terms, in the case of `Cn1ccc2ncnc(Oc3ccc(NC(=O)Nc4cc(C(C)(C)C)on4)c(Cl)c3)c21` it was 3%.
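Further: KINOMEscan kinase panel screen.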
